Results: the supplement of paper PMC8975748
Structures can show the parent of a compound that is named as a salt.

Each compound was assayed on Saccharomyces cerevisiae BY4741 SeMeCo community (assay: z-score of subpopulation abundance vs DMSO median, subpopulation auxotrophic for LUM; higher = larger share of this subpopulation than in DMSO controls). Details: 10 µM; 24 h; SM minimal medium; subpopulation (auxotrophy): LUM.
Procedure: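 Fluorescent four-plasmid SeMeCo (self-establishing metabolically cooperating S. cerevisiae BY4741 community; plasmids pH-mRuby2, pL-mWasabi, pU-eCFP, pM-TagRFP657) was grown 24 h in minimal SM medium with each Selleck FDA-approved drug at 10 µM in 384-well plates. Cells were fixed and imaged by high-content confocal microscopy. For each auxotrophic subpopulation (and the prototroph), a z-score gives the deviation from the DMSO vehicle-control population median.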
In the case of CN1[C@@H]2C[C@@H](OC(=O)[C@H](CO)c3ccccc3)C[C@H]1[C@@H]1O[C@@H]12 [Scopolamine HBr], the “z-score of subpopulation abundance” value is reported as -0.9. For CCN(CC)CCOC(=O)C(O)(c1ccccc1)c1ccccc1 [Benactyzine hydrochloride], the “z-score of subpopulation abundance” value was -0.06. With C[CH2][Hg][S]c1ccccc1C(=O)[O-].[Na+] [Thimerosal] the “z-score of subpopulation abundance” value was 21. For CCOC(=O)Nc1ccc(NCc2ccc(F)cc2)cc1N [Retigabine 2HCl], the “z-score of subpopulation abundance” value was -0.01. With CNC1CC(N)C(O)C(OC2OC(CO)C(O)C3OC4(OC(C(N)CO)C(O)C(O)C4O)OC23)C1O (stereo not given) [Hygromycin B] the “z-score of subpopulation abundance” value was -0.17. In the case of CC(C)N(CCC(C(N)=O)(c1ccccc1)c1ccccn1)C(C)C (stereo not given) [Disopyramide], the “z-score of subpopulation abundance” value is reported as 0.92. With O=c1[nH]c2ccccc2n1CCCN1CCC(n2c(=O)[nH]c3cc(Cl)ccc32)CC1 [Domperidone] the “z-score of subpopulation abundance” value was -0.33. With C[C@H]1O[C@H](O[C@H]2[C@H](O)[C@@H](O)[C@@H](O)[C@H](O)[C@@H]2O)[C@@H](N)C[C@@H]1NC(=N)C(=O)O [Kasugamycin hydrochloride] the “z-score of subpopulation abundance” value was 0.34. With CN1c2ccccc2C(NCCCCCCC(=O)O)c2ccc(Cl)cc2S1(=O)=O (stereo not given) [Tianeptine sodium] the “z-score of subpopulation abundance” value was 0.15. For CN(C)C(=O)Oc1cccc([N+](C)(C)C)c1 [Neostigmine Bromide], the “z-score of subpopulation abundance” value was 0.02. In the case of CN[C@@H]1[C@@H](O)[C@@H](O[C@@H]2[C@@H](O)[C@H](O[C@H]3O[C@H](CN)CC[C@H]3N)[C@@H](N)C[C@H]2N)OC[C@]1(C)O.CN[C@@H]1[C@@H](O)[C@@H](O[C@@H]2[C@@H](O)[C@H](O[C@H]3O[C@H]([C@@H](C)N)CC[C@H]3N)[C@@H](N)C[C@H]2N)OC[C@]1(C)O.CN[C@@H]1[C@@H](O)[C@@H](O[C@@H]2[C@@H](O)[C@H](O[C@H]3O[C@H]([C@@H](C)NC)CC[C@H]3N)[C@@H](N)C[C@H]2N)OC[C@]1(C)O [Gentamicin Sulfate], the “z-score of subpopulation abundance” value is reported as -0.47. In the case of CCN(C)C(=O)Oc1cccc([C@H](C)N(C)C)c1 [Rivastigmine], the “z-score of subpopulation abundance” value is reported as -0.27. With Cc1cc(O)ccc1Cl [Chlorocresol] the “z-score of subpopulation abundance” value was -0.61. O=C(O[C@H]1C[N+]2(CCCOc3ccccc3)CCC1CC2)C(O)(c1cccs1)c1cccs1 [Aclidinium Bromide] was tested, and the “z-score of subpopulation abundance” value was -0.16. CC[C@H]1[C@@H]2C[C@H]3[C@@H]4N(C)c5ccccc5[C@]45C[C@@H]([C@@H]2[C@H]5O)N3[C@@H]1O [Ajmaline] was tested, and the “z-score of subpopulation abundance” value was -0.35. In the case of CCN(C)C(=O)Oc1cccc([C@H](C)N(C)C)c1 [Rivastigmine Tartrate], the “z-score of subpopulation abundance” value is reported as -0.01. CN(C)[C@@H]1C(=O)C(C(N)=O)=C(O)[C@@]2(O)C(=O)C3=C(O)c4c(O)cccc4[C@@](C)(O)[C@H]3[C@H](O)[C@@H]12 [Oxytetracycline (Terramycin)] was tested, and the “z-score of subpopulation abundance” value was 0.18. With N#Cc1nn(-c2c(Cl)cc(C(F)(F)F)cc2Cl)c(N)c1[S+]([O-])C(F)(F)F (stereo not given) [Fipronil] the “z-score of subpopulation abundance” value was -0.72. For CN(C)[C@@H]1C(=O)C(C(N)=O)=C(O)[C@@]2(O)C(=O)C3=C(O)c4c(O)cccc4[C@@](C)(O)[C@H]3[C@H](O)[C@@H]12 [Oxytetracycline Dihydrate], the “z-score of subpopulation abundance” value was 0.01. CC(NC(C)(C)C)C(=O)c1cccc(Cl)c1 (stereo not given) [Amfebutamone (Bupropion) HCl] was tested, and the “z-score of subpopulation abundance” value was -0.86. For CC[C@H]1CN2CC[C@]3(C(=O)Nc4ccccc43)[C@@H]2C[C@@H]1/C(=C\OC)C(=O)OC [Rhynchophylline], the “z-score of subpopulation abundance” value was -0.36. For CCOC(=O)Nc1ccc(NCc2ccc(F)cc2)cc1N [Retigabine], the “z-score of subpopulation abundance” value was -0.25. With CC[C@@H](C(N)=O)N1CCCC1=O [Levetiracetam] the “z-score of subpopulation abundance” value was -0.55. For Nc1ccncc1 [4-Aminopyridine], the “z-score of subpopulation abundance” value was 0.34. For CN1[C@@H]2C[C@@H](OC(=O)[C@H](CO)c3ccccc3)C[C@H]1[C@@H]1O[C@@H]12 [Scopolamine HBr trihydrate], the “z-score of subpopulation abundance” value was -0.33. CC(C)(O)C(Cl)(Cl)Cl [Chlorobutanol] was tested, and the “z-score of subpopulation abundance” value was 0.26. For CC[C@@]1(O)C(=O)OCc2c1cc1n(c2=O)Cc2cc3ccccc3nc2-1 [Camptothecin], the “z-score of subpopulation abundance” value was -0.25. In the case of Nc1nc(N)nc(NC2CC2)n1 [Cyromazine], the “z-score of subpopulation abundance” value is reported as 0.89. For N[C@@H]1C[C@H]1c1ccccc1 [Tranylcypromine (2-PCPA) HCl], the “z-score of subpopulation abundance” value was -0.84. CN1[C@@H]2CC[C@H]1C[C@@H](OC(=O)[C@H](CO)c1ccccc1)C2 [Hyoscyamine] was tested, and the “z-score of subpopulation abundance” value was -0.43. C=C(C)[C@H]1Cc2c(ccc3c2O[C@@H]2COc4cc(OC)c(OC)cc4[C@@H]2C3=O)O1 [Rotenone (Barbasco)] was tested, and the “z-score of subpopulation abundance” value was -0.01. In the case of COc1cc2c(cc1OC)C1CC(=O)C(CC(C)C)CN1CC2 (stereo not given) [Tetrabenazine (Xenazine)], the “z-score of subpopulation abundance” value is reported as 0.67. For COc1ccc(C=O)cc1 [p-Anisaldehyde], the “z-score of subpopulation abundance” value was -0.69. With C[C@@H]1O[C@@H](O[C@H]2C[C@@H](O)[C@]3(CO)[C@H]4[C@H](O)C[C@]5(C)[C@@H](C6=CC(=O)OC6)CC[C@]5(O)[C@@H]4CC[C@]3(O)C2)[C@H](O)[C@H](O)[C@H]1O [Ouabain] the “z-score of subpopulation abundance” value was -0.83. With COc1ccc2c3c([nH]c2c1)C(C)=NCC3 [Harmaline] the “z-score of subpopulation abundance” value was -4.96. For Cc1cc(C(C#N)c2ccc(Cl)cc2)c(Cl)cc1NC(=O)c1cc(I)cc(I)c1O (stereo not given) [Closantel], the “z-score of subpopulation abundance” value was 0.43. COc1ccc2c(c1)[C@]13CCCC[C@@H]1[C@H](C2)N(C)CC3 [Dextromethorphan hydrobromide hydrate] was tested, and the “z-score of subpopulation abundance” value was -0.51. For CC1(C)SC2C(N)C(=O)N2C1C(=O)O (stereo not given) [6-Aminopenicillanic acid], the “z-score of subpopulation abundance” value was -0.93. O=[N+]([O-])C(Br)(CO)CO [Bronopol] was tested, and the “z-score of subpopulation abundance” value was -0.07. For CC(=O)O[C@H]1C[C@@H]2CC[C@@H]3[C@H](CC[C@@]4(C)[C@H]3C[C@H]([N+]3(C)CCCCC3)[C@@H]4OC(C)=O)[C@@]2(C)C[C@@H]1[N+]1(C)CCCCC1 [Pancuronium dibromide], the “z-score of subpopulation abundance” value was -0.96.
